Source: PubChem BioAssay (NCI)
Where “and” joins values, the source holds several entries; their conditions need not be identical. Equal values may be shown once. This is part of a sample that, as a whole, favours compounds with a hit. Of some 79,000 tested, about 15% had one in any assay. Some compounds were tested as several samples or in several runs, with calls that do not always agree. Calls of active or inactive are those of the source. Cut-off read from the data, not from the text of the source: active = growth inhibition above about 70%; inactive = the rest.

Legend:
[1] = NCI Yeast Anticancer Drug Screen. Data for the rad50 strain (AID 155);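 note: 0% = growth of vehicle-only cultures of the same strain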; conditions: S. cerevisiae rad50 strain growth inhibition, stronger effect = higher value
In short: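 Relative growth inhibition (compound vs vehicle) was measured in yeast with a defined repair-gene alteration.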

[2] = NCI Yeast Anticancer Drug Screen. Data for the mec2-1 strain (AID 157); conditions: S. cerevisiae mec2-1 strain, stronger effect = higher value
In short: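 Test agents were screened against the mec2-1 yeast strain, with defined DNA repair or cell cycle alteration. Growth was scored as inhibition against vehicle-only controls.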

[3] = NCI Yeast Anticancer Drug Screen. Data for the sgs1 mgt1 strain (AID 161);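 note: 0% = growth of cultures given vehicle only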; conditions: S. cerevisiae sgs1 mgt1 strain, stronger effect = higher value
In short: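 Inhibition of yeast growth, normalised to vehicle-treated controls, is reported for a strain bearing genetic alterations in DNA damage repair.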

[4] = NCI Yeast Anticancer Drug Screen. Data for the cln2 rad14 strain (AID 165);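 note: 0% = growth equal to vehicle treated cultures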; conditions: S. cerevisiae cln2 rad14 strain, stronger effect = higher value
In short: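 Growth of compound-exposed yeast (cln2 rad14 genotype) measured and expressed as inhibition relative to vehicle.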

[5] = NCI Yeast Anticancer Drug Screen. Data for the bub3 strain (AID 167); conditions: S. cerevisiae bub3 mutant strain, stronger effect = higher value
In short: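 Screening used yeast with an engineered genetic alteration affecting cell cycle control. Compound-exposed cultures were compared with vehicle cultures, and reduced growth was taken as inhibition.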

[6] = NCI Yeast Anticancer Drug Screen. Data for the mlh1 rad18 strain (AID 175); conditions: S. cerevisiae mlh1 rad18 strain growth inhibition, stronger effect = higher value
In short: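 In this whole-cell yeast screen, a strain with altered DNA damage repair is challenged with compound, and its growth is measured against matched vehicle-treated controls.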

[7] = at 5.0 µM (retest, dose inferred, filed as 0.5)
[8] = at 50.0 µM (retest, dose inferred, filed as 5.0)

Structure (SMILES) | growth inhibition [1, 7] | growth inhibition [1, 8] | growth inhibition ([1]; at 50.0 µM) | growth inhibition [2, 7] | growth inhibition [2, 8] | growth inhibition ([2]; at 50.0 µM) | growth inhibition [3, 7] | growth inhibition [3, 8] | growth inhibition ([3]; at 50.0 µM) | growth inhibition [4, 7] | growth inhibition [4, 8] | growth inhibition ([4]; at 50.0 µM) | growth inhibition [5, 7] | growth inhibition [5, 8] | growth inhibition ([5]; at 50.0 µM) | growth inhibition [6, 7] | growth inhibition [6, 8] | growth inhibition ([6]; at 50.0 µM)
CC(=O)OCC1OC(n2c(C)c(C(C)=O)c(-c3ccco3)c(C#N)c2=S)C(OC(C)=O)C(OC(C)=O)C1OC(C)=O (stereo not given) | -7% (inactive) | -3% (inactive) | -9.45% (inactive) and 32.2% (inactive) | 2% (inactive) | 1% (inactive) | -26.9% (inactive) and 56.2% (inactive) | 2% (inactive) | 13% (inactive) | -4.95% (inactive) and 74.4% (active) | 6% (inactive) | 22% (inactive) | -13.6% (inactive) and 40.8% (inactive) | -4% (inactive) | 9% (inactive) | -25.4% (inactive) and 42.4% (inactive) | -29% (inactive) | 12% (inactive) | 3.55% (inactive) and 45% (inactive)
Cc1cc([N+](=O)[O-])c(C)c2c1[nH]c1ccc(O)cc12 | 52% (inactive) | 93% (active) | 87% (active) | 46% (inactive) | 94% (active) | 88.8% (active) | 23% (inactive) | 94% (active) | 88.2% (active) | 50% (inactive) | 96% (active) | 85.5% (active) | 78% (active) | 96% (active) | 88.8% (active) | 73% (active) | 95% (active) | 82.7% (active)
O=[N+]([O-])C1=C(c2ccccc2)SC=C(c2ccccc2)S1 | 6% (inactive) and -1% (inactive) | 13% (inactive) and -6% (inactive) | 24% (inactive) and 71.5% (active) | -6% (inactive) and 10% (inactive) | -3% (inactive) and 1% (inactive) | 13.4% (inactive) and 82.9% (active) | 3% (inactive) and 22% (inactive) | -1% (inactive) and -5% (inactive) | 31.6% (inactive) and 84.7% (active) | 18% (inactive) and 1% (inactive) | 64% (inactive) and -4% (inactive) | 54.9% (inactive) and 89.1% (active) | 48% (inactive) and 50% (inactive) | 80% (active) and 28% (inactive) | 12.4% (inactive) and 84.8% (active) | -9% (inactive) and 17% (inactive) | -10% (inactive) and -3% (inactive) | 57.5% (inactive) and 85.9% (active)
COC(=O)C1C(O)C(C)C(O)C(C)C=C(C)C2=C3C(=C(C)C(=O)c4c(O)c(c(C)c(OC(C)=O)c43)NC(=O)C(C)=C/C=C\C(C)C(O)C(C)C1O)OCO2 (stereo not given) | -11% (inactive) | -37% (inactive) | 53.1% (inactive) and 5.45% (inactive) | -14% (inactive) | -42% (inactive) | 22.1% (inactive) and -8.55% (inactive) | -11% (inactive) | 89% (active) | 90.2% (active) and -9.2% (inactive) | -10% (inactive) | 10% (inactive) | 28.6% (inactive) and 3% (inactive) | -31% (inactive) | -27% (inactive) | 37.9% (inactive) and 8.2% (inactive) | -36% (inactive) | -3% (inactive) | 17.6% (inactive) and 8.65% (inactive)
Cc1ccc(S(=O)(=O)SC/C=C\CSS(=O)(=O)c2ccc(C)cc2)cc1 | 4% (inactive) and 51% (inactive) | 97% (active) and 95% (active) | 93.3% (active) and 74.7% (active) | 14% (inactive) and -2% (inactive) | 97% (active) | 97% (active) and 5.65% (inactive) | 12% (inactive) and 67% (inactive) | 95% (active) and 97% (active) | 95.8% (active) and 76.7% (active) | 3% (inactive) and 12% (inactive) | 94% (active) | 88.6% (active) and 22.6% (inactive) | 12% (inactive) and 17% (inactive) | 99% (active) and 98% (active) | 96.5% (active) and -3.05% (inactive) | 2% (inactive) and 53% (inactive) | 98% (active) and 95% (active) | 95.9% (active) and 41.2% (inactive)
O=C1C(CN2CCCCC2)CCCC1CN1CCCCC1 (stereo not given) | 0% (inactive) | 25% (inactive) | 13.3% (inactive) and 4.85% (inactive) | 2% (inactive) | 44% (inactive) | -11.6% (inactive) and 24.8% (inactive) | 1% (inactive) | 29% (inactive) | 10.4% (inactive) and 31.3% (inactive) | -4% (inactive) | 6% (inactive) | -46.1% (inactive) and 41.2% (inactive) | -4% (inactive) | 20% (inactive) | -3.9% (inactive) and 59.3% (inactive) | -1% (inactive) | 29% (inactive) | 3.2% (inactive) and 10.4% (inactive)
Cc1ccnc2c1c(=O)c1ccccc1n2C | 0% (inactive) | 86% (active) | 79.1% (active) | 4% (inactive) | 28% (inactive) | 60.2% (inactive) | -2% (inactive) | 35% (inactive) | 68.9% (inactive) | -6% (inactive) | -3% (inactive) | 46.2% (inactive) | -1% (inactive) | 12% (inactive) | 71.6% (active) | 3% (inactive) | 55% (inactive) | 74.3% (active)
CC(=O)OC1OC(CI)C(OC(C)=O)C(OC(C)=O)C1OC(C)=O (stereo not given) | 1% (inactive) | 38% (inactive) | 16.1% (inactive) and 5.95% (inactive) | -1% (inactive) | 21% (inactive) | 17% (inactive) and 12.6% (inactive) | -3% (inactive) | 19% (inactive) | 4.55% (inactive) and -11.6% (inactive) | 2% (inactive) | 49% (inactive) | 17.1% (inactive) and 5.75% (inactive) | -5% (inactive) | 69% (inactive) | 19.8% (inactive) and 94% (active) | -1% (inactive) | 25% (inactive) | 24.4% (inactive) and 9.3% (inactive)
CC(=O)OC1CCC2(C)C(CCC3C4CCC(OC(C)=O)C4(C)CCC32)O1 (stereo not given) | -3% (inactive) | 79% (active) | 36.2% (inactive) | 5% (inactive) | 95% (active) | 15.1% (inactive) | -23% (inactive) | 70% (active) | 43.6% (inactive) | -6% (inactive) | 41% (inactive) | 15% (inactive) | -2% (inactive) | 66% (inactive) | 11.3% (inactive) | 6% (inactive) | 93% (active) | 24.4% (inactive)
N=C1N(c2ccccc2)C(=S)C(=Nc2ccccc2)N1c1ccccc1 | 16% (inactive) | 99% (active) | 88.5% (active) | -4% (inactive) | 99% (active) | 90.8% (active) | 8% (inactive) | 99% (active) | 84% (active) | 9% (inactive) | 99% (active) | 82% (active) | -33% (inactive) | 99% (active) | 84.2% (active) | -6% (inactive) | 99% (active) | 87.2% (active)
CC(C)(C)CC(C)(C)c1ccc(OCCO)cc1 | -2% (inactive) | 98% (active) | -22.7% (inactive) and 99.6% (active) | -16% (inactive) | 99% (active) | -11.3% (inactive) and 99.5% (active) | -6% (inactive) | 97% (active) | 25.9% (inactive) and 99.5% (active) | -13% (inactive) | 99% (active) | -49.5% (inactive) and 99.3% (active) | -21% (inactive) | 99% (active) | -40.5% (inactive) and 99.5% (active) | -5% (inactive) | 99% (active) | -27.9% (inactive) and 99.5% (active)
O=C1C(Cl)=C(Cl)C(Cl)(Cl)C(Cl)=C1Cl | 24% (inactive) and 61% (inactive) | 99% (active) | 60.4% (inactive) and 64.4% (inactive) | 24% (inactive) and 42% (inactive) | 100% (active) | 99.2% (active) and 52.9% (inactive) | 18% (inactive) and 69% (inactive) | 99% (active) | 97.7% (active) and 66.2% (inactive) | 19% (inactive) and 13% (inactive) | 99% (active) and 98% (active) | 98.7% (active) and -4.55% (inactive) | 22% (inactive) and 19% (inactive) | 99% (active) and 100% (active) | 98.8% (active) and 55.9% (inactive) | 37% (inactive) and 50% (inactive) | 99% (active) | 98.1% (active) and 70.8% (active)
[N-]=[N+]=NC(=O)Nc1cccc(C(F)(F)F)c1 | 8% (inactive) | 99% (active) | 99% (active) | -1% (inactive) | 99% (active) | 99% (active) | 2% (inactive) | 99% (active) | 98.5% (active) | -3% (inactive) | 99% (active) | 97.8% (active) | 14% (inactive) | 98% (active) | 98.5% (active) | 8% (inactive) | 98% (active) | 98.8% (active)
CN(C)c1ccc(/C=C/c2ccc3ccccc3[n+]2C)cc1 | 1% (inactive) | 98% (active) | 53.4% (inactive) | 3% (inactive) | 98% (active) | 99% (active) | 11% (inactive) | 97% (active) | 46.2% (inactive) | 3% (inactive) | 98% (active) | 98% (active) | -9% (inactive) | 99% (active) | 84.2% (active) | -15% (inactive) | 98% (active) | 98.3% (active)
COC1/C=C\C=C(/C)C(=O)Nc2cc3nc4ccc(Br)cc4oc-3c(c2=O)CC(C)CC(OC)C(O)C(C)/C=C(\C)C1OC(N)=O (stereo not given) | 44% (inactive) | 97% (active) | 89.2% (active) | 57% (inactive) | 98% (active) | 90.9% (active) | 96% (active) | 98% (active) | 91.5% (active) | 85% (active) | 92% (active) | 89% (active) | 94% (active) | 97% (active) | 90.7% (active) | 57% (inactive) | 98% (active) | 88.1% (active)
